Assay outcomes as filed in PubChem BioAssay.
This is a sample that favours compounds with a hit; in the whole collection about 2.1% have one here.
FUS suppressor: rescues growth of FUS-expressing yeast; Potency, µM (series often up to 76.6 µM), hits mostly activators; S. cerevisiae FUS-expressing, growth rescue, OD600, 24 h; actives 0.24% (n = 390,000);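 also: plate controls were DMSO vehicle for no effect and reference control for full effect; nearly all actives have a fitted effect of over 55% in size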
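Read-out: OD at 600 nm after 24hr at 30C, reporting rescue of FUS-induced yeast toxicity. Cells at OD 0.005 in galactose (2%) minimal medium; compounds tested in a dilution series; CP55940 titration from 92uM final as control.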
Abeta rescue: compounds reversing amyloid beta toxicity in yeast | yeast expressing A-beta42, growth rescue, OD600, 48 h; response scale: 0% DMSO, 100% iron-clioquinol control | Potency, µM (highest dose often 46.1 µM), most hits filed as activators | actives 0.063% (n = 410,000) | AID 1347071; also: nearly all actives have a fitted effect of over 55% in size
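Growth rescue measured by 600 nm absorbance after 48 h yeast culture at 30 C with compound. Values normalized between DMSO and an equimolar ferric chloride plus clioquinol control.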
TDP-43 yeast inh: inhibitors of TDP-43 toxicity in yeast. TDP-43 expressing yeast growth rescue, BacTiter-Glo, 24 h. Potency, µM (titrated, usually from 46.1 µM), inactives show at the top dose growth rescue (activation), usual class: activators. actives 1.8% (n = 410,000). AID 652104; also: % of control where 0% means no effect; nearly all actives have a fitted effect of over 50% in size
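Galactose-induced TDP-43 yeast, OD600=0.02, compound pinned; 24 hr, 30 deg C; BacTiter-Glo luminescence for growth. Inhibitors of TDP-43 toxicity read as activators.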
aSyn rescue: rescues yeast growth from alpha-synuclein toxicity; Potency, µM (highest dose often 46.1 µM), for the others: top-dose growth rescue (activation), most hits filed as activators; Yeast expressing alpha-synuclein, growth rescue, BacTiter-Glo, 24 h; actives 0.14% (n = 370,000); AID 652106; also: % of control where 0% means no effect; nearly all actives have a fitted effect of over 65% in size
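Readout is rescue of growth in alpha-synuclein-expressing yeast, so inhibitors of toxicity appear as activators. Growth after 24 hr at 30 deg C in galactose medium is quantified by luminescence.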
Active calls of the source: *; i = inactive; ? = inconclusive; . = no result given; [ ] = remark or other dose. Calls follow the shape of the dose curve; as a rule, active = well fitted curve in the direction sought with a large enough effect; inconclusive = small, poorly fitted or top-dose-only effect, or another doubt; inactive = no such curve, though single readings can be large; an effect the other way counts as inactive or inconclusive. Potency is read from the fitted curve at half-maximal effect.

SMILES | FUS suppressor | Abeta rescue | TDP-43 yeast inh | aSyn rescue
CN(C)c1ccc(C(I)C(I)c2ccnc3ccccc23)cc1 (stereo unspecified) | . | . | . | 0%
Cc1ccc(C(=O)O/N=C(\c2ccccc2)c2ccncc2)cc1 | i | i | 16%[9.22 µM] | 0%
O=C(O)CSc1nc2ccccc2nc1N1CCCCC1 | i | i | 20µM* | .
CCC(NC(=O)c1cccc2c1C(=O)N(Cc1cccnc1)C2)c1ccccc1 (stereo unspecified) | i | . | . | .
Nc1nc(-c2ccc(Br)s2)c(Br)s1 | i | i | 11µM* | 4%
COc1ccc(-c2nc3ccc([N+](=O)[O-])cc3[nH]2)cc1 | i | i | 16% | 11%
CCc1nnc(NC(=O)c2ccc3ccccc3n2)s1 | i | i | 32µM* | 6%
CCOC(=O)c1c(N)sc(C(N)=O)c1C | i | i | 13% | 2%
COc1ccc(C(=O)NNC(=S)NC(=O)c2ccco2)cc1 | i | i | ? | -20%
O=C1C=C(c2cccc(Cl)c2O)C[C@@H](c2ccc(Cl)cc2)C1 | ? | i | 3.2µM* | -15%
O=C1CCC(CNc2ccccc2)N1c1ccccc1 (stereo unspecified) | i | . | . | .
Cc1cc(SCC(=O)N(C)C2CCCCC2)nc2ccccc12 | i | i | 18µM* | 0%
CCOC(=O)c1ccc(C(=O)OCC)c(NC(=S)Nc2ccc([N+](=O)[O-])cc2OC)c1 | i | i | 18µM* | -16%
O=C(NCCCc1ccccc1)c1nn(-c2ccccc2)nc1CO | i | i | 27% | .
COc1ccc(/C=C2\CC3(OC(=O)c4ccco4)CCCN2C3)cc1 (stereo unspecified) | i | . | . | .
O=C(N/N=C/c1cc2c3c(c1O)CCCN3CCC2)c1ccccc1O | i | i | -35% | 22µM*
O=C(O)C1C2CCC(CC2)C1C(=O)N1CCN(Cc2ccc(F)cc2)CC1 (stereo unspecified) | i | i | 20µM* | 5%
CCCCCCC[n+]1c(/C=C/c2ccc(N(C)C)cc2)sc2ccccc21 | . | . | . | -89%
C[C@@]12C(=O)Nc3ccc(F)cc3C(=O)N1[C@H]1c3ccccc3OC[C@@H]1[C@@H]2c1ccccc1 | ? | i | 14µM* | 7%
CC1(C)CN(c2ccc(Br)cc2)C(=O)[C@H]1CC(=O)Nc1ccccc1 | i | i | 18µM* | 12%
N#CCCCSc1nnnn1-c1cccc(Cl)c1 | i | i | 22µM* | 3%
O=C(O)c1cccc(S(=O)(=O)NCC(=O)N2CCN(c3ccccn3)CC2)c1 | i | . | . | .
CC1CCCN(S(=O)(=O)c2ccc(C(=O)Nc3nnc(-c4ccco4)o3)cc2)C1 (stereo unspecified) | i | i | 27% | 3%
O=C(c1cc(F)ccc1F)N1CCC(Oc2cccnc2)CC1 | i | . | . | .
Cc1cccc2sc(N(Cc3cccnc3)C(=O)c3cccs3)nc12 | i | i | 32µM* | .
SMILES | FUS suppressor | Abeta rescue | TDP-43 yeast inh | aSyn rescue
O=C(Nc1ccc2ccccc2c1)NC1CCCCN(Cc2ccc(Cl)cc2)C1=O (stereo unspecified) | i | . | . | .
COc1ccc([C@H]2CC(=O)C=C(c3cccc(OC)c3OC)C2)cc1OC | i | ? | 22µM* | 0%
O=C(CN1CCCN(S(=O)(=O)c2ccc(F)cc2)CC1)Nc1cccc(F)c1 | i | i | -16% | -7%
O=c1c2ccccc2nc(/C=C/c2cccc3ccccc23)n1-c1ccc(F)cc1F | 32µM* | i | 9% | .
CCOc1ccccc1-c1ccc(C(=O)NCc2ccccc2)o1 | i | i | 16µM* | 3%
O=C(CSc1ccccc1F)Nc1ccc(N2CCOCC2)cc1 | i | i | 14% | 2%
Cn1ccc2ccc(-c3ccc4c(c3)[C@]3(CCC[C@@H](OCc5ccccc5)[C@@H]3NC(=O)CCc3ccccc3)C(=O)N4Cc3ccccc3)cc21 | i | . | . | .
C[C@H]1[C@@H](OC(=O)N2CCN(c3ccccc3)CC2)CC[C@@]23CCCN2C(=O)CCC[C@@H]13 | i | . | . | .
CN(c1ccc(/C=C/c2ccccc2)cc1)P1(=O)NCCCO1 (stereo unspecified) | . | . | . | 0%
O=C(O)c1cccc(-c2ccc3c(c2)OCO3)c1 | i | i | 13µM* | 17%
N#C/C(=N\Nc1cccc(C(F)(F)F)c1)C(=O)c1ccsc1 | i | i | 10µM* | -24%
CC(=O)c1ccc(NC(=S)N2CCC(Cc3ccccc3)CC2)cc1 | i | ? | 25µM* | 15%
Cc1ccc(Cc2cnc(N3C(=N)SC(C)C3=O)s2)cc1 (stereo unspecified) | i | i | ? | 19%
CCCc1ccc(OCC(=O)O)cc1 | i | i | -10% | 0%
COc1cc2nc(NC3CCN(C)CC3)nc(NC3CCN(C)CC3)c2cc1OC | . | . | . | 0%
CC(Cc1cccs1)NC(=S)Nc1ccc(F)cc1 (stereo unspecified) | i | 13µM* | -18%[0.397 µM] | 0%
O=C(Nc1ccc(Nc2ccccc2)cc1)c1ccc(Cl)cc1 | i | i | 5% | 11%
COc1ccc(C(=O)NC(=S)NNC(=O)Cc2cccs2)cc1 | i | 8.9µM* | 10µM* | 10µM*
Cn1nc(C(F)(F)F)c(C(=O)Nc2ccc(C(F)(F)F)cc2)c1Cl | i | i | 20µM* | -4%
CCCCCCSc1ccc([C@H]2N[C@@](C)(C(=O)OC)[C@H]3C(=O)N(C)C(=O)[C@@H]23)cc1 | 13µM* | i | ? | ?
Cc1ccc(Sc2ccc(/C=N/O)cc2[N+](=O)[O-])cc1 | i | i | ? | 1%
Cc1cccc(Cn2cc(CN3CC(N(C)CCCOC(=O)c4cc(C)cc(C)c4)CS3(=O)=O)nn2)c1 (stereo unspecified) | i | . | . | .
C=Cc1ccc(Cn2c(C(=O)O)c(CNCc3ccc(F)cc3)c3ccc(C)cc32)cc1 | 32µM* | i | 9% | .
Cc1ccc(Cl)cc1Nc1nc(-c2sc(NC(=O)c3ccco3)nc2C)cs1 | ? | i | -1% | -3%
O=C(CN(CCc1c[nH]c2ccccc12)S(=O)(=O)c1ccccc1)N1CCCCCC1 | . | . | . | 10%
SMILES | FUS suppressor | Abeta rescue | TDP-43 yeast inh | aSyn rescue
CC(=O)NC1CCCC1C#N (stereo unspecified) | . | . | . | -11%
Cc1ccc(N2C(=O)c3cccc([N+](=O)[O-])c3C2=O)cc1C | i | i | 13µM* | 11%
Cn1nccc1-c1ccc(C(=O)NCc2ccc(Cl)cc2)c2occc12 | ? | i | 22µM* | 6%
COc1ccc(/C(C)=N/NC(=S)NCCc2ccccc2)cc1 | i | 13µM* | -18%[0.397 µM] | -8%
O=C(CS(=O)(=O)c1cccc2nsnc12)Nc1ccccc1 | i | i | 0% | 3%
Cc1cc(C)c(C)c(S(=O)(=O)N2CCN(c3ccc(O)cc3)CC2)c1C | i | i | ? | 16µM*
